Experimental data: PubChem BioAssay (EPA / NIEHS)
Results filed as inconclusive are left out. Active and inactive are the calls of the source. Rule for the calls, unless noted: active = hit-call score of the fitted dose curve at least 0.9, where 1 is the maximum; inactive = score below 0.9.

Key:
[1] = ATG_CRE_CIS: Attagene CIS-FACTORIAL HepG2 Assay for human cAMP Responsive Element (CRE) binding protein 3 (AID 2282926); details: HepG2 CRE cis-reporter, Attagene multiplexed mRNA; actives raise or lower the signal
Summary of the method: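 Capillary electrophoresis of 6-FAM-labelled, HpaI-digested PCR products quantified reporter transcripts. These came from HepG2 transiently transfected with cis-element reporters and exposed to test chemicals for 24 hours, with DMSO defining baseline activity.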

[2] = target: Hepatocyte nuclear factor 3-beta (Homo sapiens) (UniProt Q9Y261); experiment: ATG_FoxA2_CIS: Attagene CIS-FACTORIAL HepG2 Assay for human Forkhead box A2 (FOXA2) (AID 2282942); details: HepG2 cis-reporter transcription factor activity, 24 h; actives raise or lower the signal
Hepatocyte nuclear factor 3-beta (Homo sapiens), sequence (Q9Y261 whole entry, looked up): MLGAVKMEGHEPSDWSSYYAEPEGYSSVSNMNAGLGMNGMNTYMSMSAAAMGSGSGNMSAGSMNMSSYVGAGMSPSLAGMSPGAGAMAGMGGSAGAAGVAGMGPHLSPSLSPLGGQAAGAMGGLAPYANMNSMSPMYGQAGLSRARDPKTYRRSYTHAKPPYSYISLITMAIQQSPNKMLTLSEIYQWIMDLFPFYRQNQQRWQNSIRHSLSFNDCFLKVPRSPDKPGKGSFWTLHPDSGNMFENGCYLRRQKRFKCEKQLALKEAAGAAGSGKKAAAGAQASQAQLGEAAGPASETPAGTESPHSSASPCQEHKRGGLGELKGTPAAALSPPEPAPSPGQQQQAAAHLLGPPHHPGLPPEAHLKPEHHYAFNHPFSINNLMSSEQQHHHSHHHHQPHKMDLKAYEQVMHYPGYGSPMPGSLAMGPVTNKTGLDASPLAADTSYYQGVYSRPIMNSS
Summary of the method: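 Endogenous transcription factor activity was read in HepG2 cells carrying transiently transfected cis-promoter reporter units. After 24 h dosing, reporter mRNA was quantified by RT-PCR and capillary electrophoresis, and values fitted bidirectionally versus DMSO.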

[3] = target: Hypoxia-inducible factor 1-alpha (Homo sapiens) (UniProt Q16665); experiment: ATG_HIF1a_CIS: Attagene CIS-FACTORIAL HepG2 Assay for human Hypoxia Inducible Factor 1 (HIF1A) (AID 2282951); details: HepG2 Attagene cis-factorial HIF1a reporter transcription; actives raise or lower the signal
Hypoxia-inducible factor 1-alpha (Homo sapiens), sequence (Q16665 whole entry, looked up): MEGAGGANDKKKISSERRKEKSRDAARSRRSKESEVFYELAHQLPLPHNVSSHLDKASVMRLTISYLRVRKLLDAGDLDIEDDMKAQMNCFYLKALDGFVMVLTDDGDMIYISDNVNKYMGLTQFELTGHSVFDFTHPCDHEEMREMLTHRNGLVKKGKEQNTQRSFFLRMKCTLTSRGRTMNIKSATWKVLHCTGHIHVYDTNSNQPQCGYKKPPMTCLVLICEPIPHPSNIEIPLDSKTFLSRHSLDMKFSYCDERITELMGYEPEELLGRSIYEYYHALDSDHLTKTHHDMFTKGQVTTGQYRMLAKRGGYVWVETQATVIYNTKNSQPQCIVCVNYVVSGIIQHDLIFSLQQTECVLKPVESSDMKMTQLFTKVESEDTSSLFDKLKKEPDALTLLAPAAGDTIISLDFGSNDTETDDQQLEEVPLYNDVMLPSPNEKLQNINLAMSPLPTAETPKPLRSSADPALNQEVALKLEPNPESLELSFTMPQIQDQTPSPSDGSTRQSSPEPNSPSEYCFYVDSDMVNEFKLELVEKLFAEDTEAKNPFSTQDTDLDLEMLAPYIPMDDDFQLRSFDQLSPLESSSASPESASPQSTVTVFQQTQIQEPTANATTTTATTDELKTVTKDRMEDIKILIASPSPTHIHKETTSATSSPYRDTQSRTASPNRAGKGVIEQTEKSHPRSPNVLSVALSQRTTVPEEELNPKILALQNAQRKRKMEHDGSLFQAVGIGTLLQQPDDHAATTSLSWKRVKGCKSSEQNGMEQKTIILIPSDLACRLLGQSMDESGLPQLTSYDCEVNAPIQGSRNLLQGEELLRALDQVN
Summary of the method: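 Measures endogenous transcription-factor activity through cis-regulated reporter mRNA in HepG2. Cells dosed 24 h; transcripts quantified by RT-PCR with 6-FAM-labelled products separated by capillary electrophoresis; DMSO serves as negative control.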

[4] = target: Hepatocyte nuclear factor 6 (Homo sapiens) (UniProt Q9UBC0); experiment: ATG_HNF6_CIS: Attagene CIS-FACTORIAL HepG2 Assay for human Hepatocyte Nuclear Factor 6 (HNF6) (AID 2282952); details: HepG2 Attagene cis-factorial HNF6 reporter transcription; actives raise or lower the signal
Hepatocyte nuclear factor 6 (Homo sapiens), sequence (Q9UBC0 whole entry, looked up): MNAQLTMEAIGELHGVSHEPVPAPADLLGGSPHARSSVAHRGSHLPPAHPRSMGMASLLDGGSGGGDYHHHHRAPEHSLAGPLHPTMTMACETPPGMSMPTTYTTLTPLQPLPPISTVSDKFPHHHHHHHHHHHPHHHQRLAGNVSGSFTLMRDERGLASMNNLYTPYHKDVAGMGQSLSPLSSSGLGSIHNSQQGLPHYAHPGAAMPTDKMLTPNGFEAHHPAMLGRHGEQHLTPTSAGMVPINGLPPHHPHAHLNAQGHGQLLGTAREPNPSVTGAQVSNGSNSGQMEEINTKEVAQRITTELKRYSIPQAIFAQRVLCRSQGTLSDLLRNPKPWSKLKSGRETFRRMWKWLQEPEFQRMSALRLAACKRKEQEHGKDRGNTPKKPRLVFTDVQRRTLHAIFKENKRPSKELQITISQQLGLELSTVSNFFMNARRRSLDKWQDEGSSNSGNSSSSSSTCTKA
Summary of the method: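 Activity values derive from bidirectional fitting against DMSO of reporter mRNA levels, measured by capillary electrophoresis of labelled RT-PCR products from HepG2 cells exposed 24 h.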

[5] = target: Heat shock factor protein 1 (Homo sapiens) (UniProt Q00613); experiment: ATG_HSE_CIS: Attagene CIS-FACTORIAL HepG2 Assay for human Heat Shock Transcription Factor 1 (HSE) (AID 2282953); details: HepG2 HSE cis-reporter, Attagene RNA transcription; actives raise or lower the signal
Heat shock factor protein 1 (Homo sapiens), sequence (Q00613 whole entry, looked up, the tested form may be a part): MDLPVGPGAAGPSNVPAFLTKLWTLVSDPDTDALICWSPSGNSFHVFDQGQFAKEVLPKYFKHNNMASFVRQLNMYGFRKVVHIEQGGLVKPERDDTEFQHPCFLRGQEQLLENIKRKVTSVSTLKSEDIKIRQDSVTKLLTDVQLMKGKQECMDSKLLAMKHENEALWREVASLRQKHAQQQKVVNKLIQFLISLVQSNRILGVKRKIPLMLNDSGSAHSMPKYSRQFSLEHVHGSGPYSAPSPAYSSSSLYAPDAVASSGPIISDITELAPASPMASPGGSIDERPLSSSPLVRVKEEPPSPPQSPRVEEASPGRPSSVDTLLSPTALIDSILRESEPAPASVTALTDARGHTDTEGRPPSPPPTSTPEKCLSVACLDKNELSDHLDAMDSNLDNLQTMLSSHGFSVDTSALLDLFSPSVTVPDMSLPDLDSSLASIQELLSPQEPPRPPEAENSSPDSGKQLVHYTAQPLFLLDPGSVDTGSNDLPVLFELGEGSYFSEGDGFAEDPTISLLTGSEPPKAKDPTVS
Summary of the method: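 Read-out: fluorescence of reporter-specific RT-PCR fragments separated by capillary electrophoresis. HepG2 carrying transfected cis-element reporter units; 24 h dosing; activity fitted in both directions relative to DMSO baseline.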

[6] = ATG_RORE_CIS: Attagene CIS-FACTORIAL HepG2 Assay for human RAR-related Orphan Receptor Element (RORE) (AID 2282959); details: HepG2 Attagene cis-factorial RORE reporter, mRNA; actives raise or lower the signal
Summary of the method: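 Cells were HepG2 carrying transfected cis-regulated reporter constructs, dosed for 24 hours. Total RNA was reverse-transcribed and reporter cDNA amplified, fluorescently labeled and sized by capillary electrophoresis. Activity was fitted bidirectionally relative to DMSO.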

[7] = ATG_TGFb_CIS: Attagene CIS-FACTORIAL HepG2 Assay for human Transforming Growth Factor (TGF) (AID 2282967); details: HepG2 Attagene CIS TGFb reporter, mRNA transcription; actives raise or lower the signal
Summary of the method: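 Readout: fluorescently labeled reporter cDNA fragments resolved by capillary electrophoresis after RT-PCR. Transfected HepG2 cells dosed for 24 h; endogenous TF activity at TGFB1-linked cis element; gain or loss fitted relative to DMSO.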

[8] = target: X-box-binding protein 1 (Homo sapiens) (UniProt P17861); experiment: ATG_Xbp1_CIS: Attagene CIS-FACTORIAL HepG2 Assay for human X-box Binding Protein 1 (XBP1) (AID 2282972); details: HepG2 XBP1 cis-element reporter, Attagene multiplex; actives raise or lower the signal
X-box-binding protein 1 (Homo sapiens), sequence (P17861 whole entry, looked up): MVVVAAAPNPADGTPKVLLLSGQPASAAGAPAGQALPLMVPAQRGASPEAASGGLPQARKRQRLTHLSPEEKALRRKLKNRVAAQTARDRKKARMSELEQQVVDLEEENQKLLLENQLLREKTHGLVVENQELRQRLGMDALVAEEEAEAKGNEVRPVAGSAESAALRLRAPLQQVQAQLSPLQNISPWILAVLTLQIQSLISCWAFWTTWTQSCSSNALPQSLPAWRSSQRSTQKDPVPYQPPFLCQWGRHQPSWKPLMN
Summary of the method: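 Human hepatoma HepG2, cis-element reporter system, 24 h treatment; mRNA quantified by RT-PCR/CE fluorescence; fit relative to DMSO.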

[9] = target: Transcriptional activator Myb (Homo sapiens) (UniProt P10242); experiment: ATG_Myb_CIS: Attagene CIS-FACTORIAL HepG2 Assay for human Myeloblastosis (Myb) Proto-Oncogene Transcription Factor (AID 2282986); details: HepG2 Attagene CIS-FACTORIAL Myb reporter transcription; actives raise or lower the signal
Transcriptional activator Myb (Homo sapiens), sequence (P10242 whole entry, looked up): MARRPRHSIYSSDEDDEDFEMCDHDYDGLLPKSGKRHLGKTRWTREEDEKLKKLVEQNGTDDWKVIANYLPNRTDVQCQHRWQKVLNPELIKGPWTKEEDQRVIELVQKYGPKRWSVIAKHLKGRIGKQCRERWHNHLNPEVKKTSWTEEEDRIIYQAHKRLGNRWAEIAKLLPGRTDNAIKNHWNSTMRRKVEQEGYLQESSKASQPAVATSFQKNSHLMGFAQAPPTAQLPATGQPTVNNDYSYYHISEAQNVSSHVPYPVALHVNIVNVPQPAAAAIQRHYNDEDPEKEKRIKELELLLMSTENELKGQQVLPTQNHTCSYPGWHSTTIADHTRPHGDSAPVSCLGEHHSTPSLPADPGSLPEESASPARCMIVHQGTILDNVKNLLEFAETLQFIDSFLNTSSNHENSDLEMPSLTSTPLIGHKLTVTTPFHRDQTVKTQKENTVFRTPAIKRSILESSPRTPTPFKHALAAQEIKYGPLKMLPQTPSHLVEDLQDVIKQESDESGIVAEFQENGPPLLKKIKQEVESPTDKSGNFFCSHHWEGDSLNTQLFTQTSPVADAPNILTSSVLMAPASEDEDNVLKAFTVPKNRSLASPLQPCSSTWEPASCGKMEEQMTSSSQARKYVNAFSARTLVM
Summary of the method: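 Steps: transfect HepG2 with cis-regulated reporter units; dose with chemical for 24 h; isolate RNA, reverse-transcribe, PCR-amplify and FAM-label reporter sequences; digest with HpaI; resolve by capillary electrophoresis. Activity fitted in both directions relative to DMSO.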

[10] = target: Nuclear respiratory factor 1 (Homo sapiens) (UniProt Q16656); experiment: ATG_NRF1_CIS: Attagene CIS-FACTORIAL HepG2 Assay for human Nuclear Respiratory Factor 1 (NRF1) Orphan Gene (AID 2282987); details: HepG2 NRF1 cis-element reporter, Attagene multiplex; actives raise or lower the signal
Nuclear respiratory factor 1 (Homo sapiens), sequence (Q16656 whole entry, looked up, the tested form may be a part): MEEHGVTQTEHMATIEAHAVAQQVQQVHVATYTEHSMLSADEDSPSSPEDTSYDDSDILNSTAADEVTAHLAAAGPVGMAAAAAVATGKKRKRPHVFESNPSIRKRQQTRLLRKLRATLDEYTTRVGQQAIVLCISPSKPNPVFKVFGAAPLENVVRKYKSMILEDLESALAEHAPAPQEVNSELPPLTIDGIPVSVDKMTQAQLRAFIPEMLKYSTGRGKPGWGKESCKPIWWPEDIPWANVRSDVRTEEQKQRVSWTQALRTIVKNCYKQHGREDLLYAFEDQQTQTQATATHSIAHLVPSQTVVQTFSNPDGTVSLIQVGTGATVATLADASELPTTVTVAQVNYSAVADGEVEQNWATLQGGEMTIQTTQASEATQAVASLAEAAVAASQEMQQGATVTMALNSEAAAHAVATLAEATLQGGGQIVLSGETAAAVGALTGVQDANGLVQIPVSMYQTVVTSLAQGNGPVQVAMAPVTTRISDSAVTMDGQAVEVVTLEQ
Summary of the method: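 Fluorescence intensity of labelled reporter cDNA fragments, resolved by capillary electrophoresis, served as readout for NRF1 cis-element activity. Transiently transfected HepG2 cells were dosed for 24 hours; activity in either direction was fitted against DMSO negative control.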

[11] = ATG_NFI_CIS: Attagene CIS-FACTORIAL HepG2 Assay for human Nuclear Factor I (NFI) (AID 2282989); details: HepG2 cis-regulatory reporter, NFI response element transcription; actives raise or lower the signal
Summary of the method: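 Read-out: reporter mRNA via RT-PCR plus capillary electrophoresis with fluorescence detection. Transiently transfected HepG2 (endogenous TF activity on cis promoters), 24 h compound exposure; gain or loss of signal fitted against DMSO.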

[12] = target: Myc proto-oncogene protein (Homo sapiens) (UniProt P01106); experiment: ATG_Myc_CIS: Attagene CIS-FACTORIAL HepG2 Assay for human Myelocytomatosis (Myc) Proto-Oncogene Transcription Factor (AID 2282990); details: HepG2, Attagene cis-reporter transcription factor activity; actives raise or lower the signal
Myc proto-oncogene protein (Homo sapiens), sequence (P01106 whole entry, looked up): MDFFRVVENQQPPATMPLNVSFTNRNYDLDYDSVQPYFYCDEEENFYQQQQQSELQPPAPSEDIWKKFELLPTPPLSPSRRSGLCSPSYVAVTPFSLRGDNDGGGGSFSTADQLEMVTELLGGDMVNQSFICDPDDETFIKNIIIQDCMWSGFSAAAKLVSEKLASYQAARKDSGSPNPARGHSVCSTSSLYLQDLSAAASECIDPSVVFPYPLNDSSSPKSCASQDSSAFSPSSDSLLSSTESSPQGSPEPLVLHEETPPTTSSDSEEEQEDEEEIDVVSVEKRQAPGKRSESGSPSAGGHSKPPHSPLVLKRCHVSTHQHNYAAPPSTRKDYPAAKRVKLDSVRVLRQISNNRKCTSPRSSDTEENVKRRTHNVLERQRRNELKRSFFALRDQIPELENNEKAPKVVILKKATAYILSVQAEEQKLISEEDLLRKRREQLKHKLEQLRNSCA
Summary of the method: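 HepG2 cells transiently transfected with multiple cis-promoter-driven reporter transcription units, so endogenous TF activity is read. After 24 h compound exposure, reporter mRNA was quantified by RT-PCR, 6-FAM labelling, HpaI digestion and capillary electrophoresis; bidirectional fit versus DMSO.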

[13] = target: Cellular tumor antigen p53 (Homo sapiens) (UniProt P04637); experiment: ATG_p53_CIS: Attagene CIS-FACTORIAL HepG2 Assay for human p53 Transcription Factor (AID 2282994); details: HepG2 p53 cis-element reporter, Attagene mRNA; actives raise or lower the signal
Cellular tumor antigen p53 (Homo sapiens), sequence (P04637 whole entry, looked up): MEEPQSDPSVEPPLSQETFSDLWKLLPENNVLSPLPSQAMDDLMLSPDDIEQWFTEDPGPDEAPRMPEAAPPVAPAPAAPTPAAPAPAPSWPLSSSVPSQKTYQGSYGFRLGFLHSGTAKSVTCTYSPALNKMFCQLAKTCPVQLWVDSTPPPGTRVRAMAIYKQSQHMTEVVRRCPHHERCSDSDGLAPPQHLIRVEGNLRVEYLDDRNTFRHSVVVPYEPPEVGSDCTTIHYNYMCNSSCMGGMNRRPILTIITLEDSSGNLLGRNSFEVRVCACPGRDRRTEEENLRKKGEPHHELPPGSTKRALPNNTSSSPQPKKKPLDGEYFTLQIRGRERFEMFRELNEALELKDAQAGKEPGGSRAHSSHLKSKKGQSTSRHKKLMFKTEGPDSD
Summary of the method: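 Transiently transfected HepG2 (multiple cis reporter transcription units); exposure 24 h; reporter RNA via RT-PCR, 6-FAM extension, 2 h HpaI digest at 37 C, CE detection; DMSO baseline.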

[14] = target: Nuclear receptor subfamily 1 group I member 2 (Homo sapiens) (UniProt O75469); experiment: ATG_PXR_TRANS: Attagene TRANS-FACTORIAL HepG2 Assay for human Pregnane X Receptor (PXR) (AID 2283008; active = hit-call score of the fitted dose curve at least 0.9, where 1 is the maximum)
Nuclear receptor subfamily 1 group I member 2 (Homo sapiens), sequence (O75469 whole entry, looked up, the tested form may be a part): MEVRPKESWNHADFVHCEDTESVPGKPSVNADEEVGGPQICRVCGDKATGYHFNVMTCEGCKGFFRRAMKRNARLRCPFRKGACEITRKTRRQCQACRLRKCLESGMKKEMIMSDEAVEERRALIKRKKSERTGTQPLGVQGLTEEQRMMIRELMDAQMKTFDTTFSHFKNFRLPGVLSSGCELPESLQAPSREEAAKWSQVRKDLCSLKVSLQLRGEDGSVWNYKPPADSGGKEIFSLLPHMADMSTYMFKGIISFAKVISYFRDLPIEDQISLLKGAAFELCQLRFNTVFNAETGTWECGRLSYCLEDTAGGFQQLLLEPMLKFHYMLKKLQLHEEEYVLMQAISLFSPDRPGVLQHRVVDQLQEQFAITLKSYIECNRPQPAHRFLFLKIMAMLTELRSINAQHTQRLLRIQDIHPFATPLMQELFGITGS
Summary of the method: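 Transient HepG2 transfectants carrying multiplexed reporter transcription units; PXR activity read through a Gal4 chimera. 24 h exposure. RT-PCR/CE fluorescence; upward curve fit referenced to DMSO.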

[15] = ATG_XTT_Cytotoxicity: Cytotoxicity Assessment in the Attagene TRANS-FACTORIAL HepG2 Assay (AID 2283584; active = hit-call score of the fitted dose curve at least 0.9, where 1 is the maximum)
Summary of the method: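 HepG2 human liver cells, transiently transfected with multiple GAL4-UAS reporter units, were dosed and read at 24 h by XTT as cell number. Loss of signal was fitted relative to DMSO negative control baseline.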

[16] = ATG_M_32_CIS: Attagene CIS-FACTORIAL HepG2 Assay for M32 Transcription Factor (Internal Marker) (AID 2282949); details: HepG2 Attagene cis-factorial M32 reporter, mRNA; actives raise or lower the signal;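 note: background control marker of the multiplexed CIS panel rather than a real target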
Summary of the method: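 HepG2 transfectants (cis-regulated reporter transcription units) dosed 24 h. Reporter mRNA by RT-PCR plus CE, analysed as gain or loss relative to DMSO.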

[17] = ATG_TAL_CIS: Attagene CIS-FACTORIAL HepG2 Assay for human TAL Basal Promoter (AID 2282966); details: HepG2 Attagene cis-factorial TAL promoter reporter; actives raise or lower the signal;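 note: background control endpoint measuring basal TAL promoter reporter mRNA not a specific factor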
Summary of the method: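 Transiently transfected HepG2 (cis-regulated reporter units), 24 h treatment, mRNA read by fluorescent CE after RT-PCR; bidirectional fit, DMSO baseline.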

[18] = ATG_M_32_TRANS: Attagene TRANS-FACTORIAL HepG2 Assay for M32 Transcription Factor (Internal Marker) (AID 2282984; active = hit-call score of the fitted dose curve at least 0.9, where 1 is the maximum;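 note: transcript level of a background control reporter unit measured by RT-PCR and capillary electrophoresis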); details: HepG2 Attagene TRANS M32 internal marker reporter
Summary of the method: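 After 24 h dosing of transfected HepG2 cells, total RNA was reverse-transcribed, reporter sequences PCR-amplified, 6-FAM labelled by primer extension and HpaI-digested before capillary electrophoresis. Signal increase over DMSO was fitted.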

[19] = ATG_NF_kB_CIS: Attagene CIS-FACTORIAL HepG2 Assay for human Nuclear Factor Kappa B (NF-kB) (AID 2282991); details: HepG2 Attagene cis-factorial NF-kB reporter mRNA; actives raise or lower the signal
Summary of the method: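 Endogenous transcription factor activity in HepG2 was captured via cis-regulated reporter constructs; after 24 h dosing, reporter mRNA was reverse-transcribed, amplified, fluorescently labelled and sized by capillary electrophoresis, with activity fitted bidirectionally relative to DMSO.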

[20] = ATG_NRF2_ARE_CIS: Attagene CIS-FACTORIAL HepG2 Assay for human Nuclear Factor Erythroid 2 Related Factor 2 (NFR2) response to Antioxidant Response Elements (ARE) (AID 2282992); details: HepG2 Attagene ARE/NRF2 reporter, transcription factor activity; actives raise or lower the signal
Summary of the method: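 Fluorescence intensity of reporter-specific cDNA fragments, separated by capillary electrophoresis, reflects mRNA induction in transfected HepG2 cells at 24 h. Activity is fitted bidirectionally, DMSO serving as baseline.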

Measured: AC50

[Cl-].[Cl-].[Cl-].[Yb+3]
not listed: [16] | [17] | [18] | [19] | [20]
inactive: all other assays above

CCCCCCC1CCOC1=O (stereo not given)
inactive: all assays above

ClCC(Cl)Cl
active: [14] 26.6 µM
not listed: [17] | [18]
inactive: all other assays above

CC(C)C#N
not listed: [13] | [14] | [20]
inactive: all other assays above
